Among the data in ChEMBL document CHEMBL1961873, “Compounds: GSK PKIS; Assays: Nanosyn kinase panel” (2012) are inhibition values, retold here.

Experiment [1] addresses Tyrosine-protein kinase Fer (Homo sapiens) (UniProt P16591). As to conditions: at 1 µM.
For experiment [2], the target named is Tyrosine-protein kinase Fes/Fps (Homo sapiens) (UniProt P07332). As to conditions: at 0.1 µM.
The target is the same in experiment [3]. To be noted: at 1 µM.
Experiment [4] concerns the target Fibroblast growth factor receptor 1 (Homo sapiens) (UniProt P11362). To be noted: at 0.1 µM.
Experiment [5] has the same target. To be noted: at 1 µM.
Experiment [6] deals with Fibroblast growth factor receptor 2 (Homo sapiens) (UniProt P21802). As to conditions: at 0.1 µM.
Experiment [7] shares this target. As to conditions: at 1 µM.
The target in experiment [8] is Fibroblast growth factor receptor 3 (Homo sapiens) (UniProt P22607). As to conditions: at 0.1 µM.
Experiment [9] shares this target. As to conditions: at 1 µM.
In experiment [10] the target is Fibroblast growth factor receptor 4 (Homo sapiens) (UniProt P22455). As to conditions: at 0.1 µM.
Experiment [11] has the same target. As to conditions: at 1 µM.
In experiment [12] the target is Tyrosine-protein kinase Fgr (Homo sapiens) (UniProt P09769). As to conditions: at 0.1 µM.
The target is the same in experiment [13]. To be noted: at 1 µM.
The target of experiment [14] is Vascular endothelial growth factor receptor 1 (Homo sapiens) (UniProt P17948). To be noted: at 0.1 µM.
For experiment [15] the target is unchanged. To be noted: at 1 µM.
Experiment [16] concerns the target Receptor-type tyrosine-protein kinase FLT3 (Homo sapiens) (UniProt P36888). To be noted: at 0.1 µM.
For experiment [17] the target is unchanged. To be noted: at 1 µM.
Experiment [18] concerns T1, Receptor-type tyrosine-protein kinase FLT3 (Homo sapiens), P36888 [D835Y].
T1 sequence (whole entry): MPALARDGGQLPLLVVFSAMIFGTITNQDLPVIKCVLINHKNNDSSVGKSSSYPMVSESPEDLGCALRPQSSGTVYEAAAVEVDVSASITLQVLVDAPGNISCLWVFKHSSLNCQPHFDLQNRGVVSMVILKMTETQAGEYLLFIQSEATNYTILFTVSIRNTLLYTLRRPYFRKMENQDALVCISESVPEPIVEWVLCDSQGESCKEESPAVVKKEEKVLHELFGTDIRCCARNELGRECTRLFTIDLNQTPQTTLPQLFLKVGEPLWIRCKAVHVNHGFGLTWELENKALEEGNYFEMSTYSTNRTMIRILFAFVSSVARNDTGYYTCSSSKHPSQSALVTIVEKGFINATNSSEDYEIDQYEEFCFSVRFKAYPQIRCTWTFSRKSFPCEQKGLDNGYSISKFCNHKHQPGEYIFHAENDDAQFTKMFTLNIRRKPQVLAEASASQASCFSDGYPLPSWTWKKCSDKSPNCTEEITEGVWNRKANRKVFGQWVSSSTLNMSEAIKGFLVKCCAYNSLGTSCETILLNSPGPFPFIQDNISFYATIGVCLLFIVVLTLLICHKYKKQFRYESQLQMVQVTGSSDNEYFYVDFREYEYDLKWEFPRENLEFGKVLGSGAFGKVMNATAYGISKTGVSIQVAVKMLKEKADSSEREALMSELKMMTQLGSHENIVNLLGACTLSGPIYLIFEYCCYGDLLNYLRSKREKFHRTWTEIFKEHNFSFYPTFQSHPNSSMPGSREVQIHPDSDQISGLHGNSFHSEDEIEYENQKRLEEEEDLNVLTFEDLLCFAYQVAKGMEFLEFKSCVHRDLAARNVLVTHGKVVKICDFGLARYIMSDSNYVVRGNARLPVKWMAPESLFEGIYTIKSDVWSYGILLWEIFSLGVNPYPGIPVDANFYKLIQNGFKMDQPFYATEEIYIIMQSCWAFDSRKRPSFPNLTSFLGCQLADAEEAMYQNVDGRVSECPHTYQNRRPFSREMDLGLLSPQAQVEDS
As to conditions: at 0.1 µM.

Experiment [19] concerns the target Non-receptor tyrosine-protein kinase TYK2 (Homo sapiens) (UniProt P29597). As to conditions: at 1 µM.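 Also: values are mean percent inhibition of TYK2 kinase.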
Experiment [20] concerns the target T2, Tyrosine-protein kinase receptor TYRO3 (Homo sapiens) (UniProt Q06418).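 Also: reported percentages are averaged inhibition values of TYRO3 kinase activity.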
T2 sequence (whole entry): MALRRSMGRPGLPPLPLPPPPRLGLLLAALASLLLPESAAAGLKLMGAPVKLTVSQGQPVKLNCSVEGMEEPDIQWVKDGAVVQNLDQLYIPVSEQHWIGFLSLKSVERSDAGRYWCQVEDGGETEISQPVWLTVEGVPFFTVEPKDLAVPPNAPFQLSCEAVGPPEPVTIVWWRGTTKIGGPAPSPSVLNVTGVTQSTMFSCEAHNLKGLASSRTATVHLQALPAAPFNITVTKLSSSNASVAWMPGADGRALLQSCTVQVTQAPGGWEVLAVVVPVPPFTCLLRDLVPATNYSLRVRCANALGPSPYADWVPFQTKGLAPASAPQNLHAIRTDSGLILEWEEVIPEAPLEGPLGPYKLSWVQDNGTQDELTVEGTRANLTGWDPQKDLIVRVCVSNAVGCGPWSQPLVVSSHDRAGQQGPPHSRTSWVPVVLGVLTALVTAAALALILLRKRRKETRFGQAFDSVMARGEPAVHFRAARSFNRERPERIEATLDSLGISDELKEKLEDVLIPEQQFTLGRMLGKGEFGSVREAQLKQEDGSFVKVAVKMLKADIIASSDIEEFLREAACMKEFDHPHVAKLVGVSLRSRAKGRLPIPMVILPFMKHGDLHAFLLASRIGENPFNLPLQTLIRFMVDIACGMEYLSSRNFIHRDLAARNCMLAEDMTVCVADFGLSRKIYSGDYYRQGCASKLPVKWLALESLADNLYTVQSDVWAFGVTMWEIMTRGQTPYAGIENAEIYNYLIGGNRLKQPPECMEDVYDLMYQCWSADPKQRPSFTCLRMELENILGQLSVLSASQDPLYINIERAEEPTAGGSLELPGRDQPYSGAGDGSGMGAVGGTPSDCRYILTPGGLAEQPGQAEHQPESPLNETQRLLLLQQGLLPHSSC
As to conditions: at 0.1 µM.

Chain of Fibroblast growth factor receptor 4 (Homo sapiens) (P22455 22-802 limits assumed): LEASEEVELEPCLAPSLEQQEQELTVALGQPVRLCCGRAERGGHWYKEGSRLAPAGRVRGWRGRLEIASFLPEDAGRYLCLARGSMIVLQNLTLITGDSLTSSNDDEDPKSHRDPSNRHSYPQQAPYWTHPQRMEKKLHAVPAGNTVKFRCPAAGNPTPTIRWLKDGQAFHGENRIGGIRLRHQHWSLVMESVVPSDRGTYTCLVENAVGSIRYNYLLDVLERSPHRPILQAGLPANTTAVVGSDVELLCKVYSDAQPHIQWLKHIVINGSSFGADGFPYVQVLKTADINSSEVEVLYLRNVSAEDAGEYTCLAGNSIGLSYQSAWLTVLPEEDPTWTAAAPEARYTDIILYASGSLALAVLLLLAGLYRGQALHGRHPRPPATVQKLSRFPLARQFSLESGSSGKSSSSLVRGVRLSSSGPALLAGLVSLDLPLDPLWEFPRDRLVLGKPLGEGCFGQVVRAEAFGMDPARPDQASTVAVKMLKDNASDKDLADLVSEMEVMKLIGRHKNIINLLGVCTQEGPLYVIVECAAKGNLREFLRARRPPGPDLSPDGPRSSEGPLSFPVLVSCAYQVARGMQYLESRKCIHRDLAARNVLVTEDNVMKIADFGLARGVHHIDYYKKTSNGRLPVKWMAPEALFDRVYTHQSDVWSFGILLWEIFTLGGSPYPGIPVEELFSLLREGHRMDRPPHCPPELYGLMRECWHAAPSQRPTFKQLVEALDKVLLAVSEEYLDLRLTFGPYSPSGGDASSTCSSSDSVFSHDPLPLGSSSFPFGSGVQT
Chain of Vascular endothelial growth factor receptor 1 (Homo sapiens) (P17948 whole entry): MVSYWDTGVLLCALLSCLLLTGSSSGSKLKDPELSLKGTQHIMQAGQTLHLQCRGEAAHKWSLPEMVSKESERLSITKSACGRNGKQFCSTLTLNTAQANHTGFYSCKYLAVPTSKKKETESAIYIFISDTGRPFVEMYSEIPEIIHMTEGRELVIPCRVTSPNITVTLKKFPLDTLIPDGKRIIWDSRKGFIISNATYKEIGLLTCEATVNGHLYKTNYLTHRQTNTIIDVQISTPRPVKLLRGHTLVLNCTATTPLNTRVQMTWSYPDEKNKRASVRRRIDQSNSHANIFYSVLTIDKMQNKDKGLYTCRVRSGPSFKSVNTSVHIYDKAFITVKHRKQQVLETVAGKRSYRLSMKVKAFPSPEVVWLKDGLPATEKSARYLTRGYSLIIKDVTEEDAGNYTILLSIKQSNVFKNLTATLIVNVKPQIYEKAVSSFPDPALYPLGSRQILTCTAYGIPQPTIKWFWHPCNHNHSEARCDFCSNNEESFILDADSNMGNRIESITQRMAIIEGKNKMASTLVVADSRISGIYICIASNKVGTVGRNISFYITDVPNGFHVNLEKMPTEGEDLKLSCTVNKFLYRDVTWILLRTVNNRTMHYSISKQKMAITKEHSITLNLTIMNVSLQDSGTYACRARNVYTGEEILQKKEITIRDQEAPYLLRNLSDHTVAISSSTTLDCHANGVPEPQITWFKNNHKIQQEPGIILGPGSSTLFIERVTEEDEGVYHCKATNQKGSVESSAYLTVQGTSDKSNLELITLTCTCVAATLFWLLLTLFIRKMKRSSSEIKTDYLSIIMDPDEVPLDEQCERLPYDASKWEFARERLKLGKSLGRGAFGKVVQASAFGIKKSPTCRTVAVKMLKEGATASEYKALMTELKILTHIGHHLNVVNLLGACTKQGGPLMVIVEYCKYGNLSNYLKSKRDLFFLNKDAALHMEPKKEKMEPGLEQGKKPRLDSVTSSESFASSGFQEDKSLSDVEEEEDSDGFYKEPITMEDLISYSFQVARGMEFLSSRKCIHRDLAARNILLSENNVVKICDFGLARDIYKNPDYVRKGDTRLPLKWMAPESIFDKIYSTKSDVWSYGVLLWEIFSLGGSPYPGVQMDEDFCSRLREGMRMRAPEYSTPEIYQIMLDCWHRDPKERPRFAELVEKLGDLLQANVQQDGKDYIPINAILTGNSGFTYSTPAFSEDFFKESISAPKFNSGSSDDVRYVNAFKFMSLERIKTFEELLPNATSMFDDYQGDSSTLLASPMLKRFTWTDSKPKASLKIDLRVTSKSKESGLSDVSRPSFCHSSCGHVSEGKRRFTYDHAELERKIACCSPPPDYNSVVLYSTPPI
Chain of Non-receptor tyrosine-protein kinase TYK2 (Homo sapiens) (P29597 whole entry): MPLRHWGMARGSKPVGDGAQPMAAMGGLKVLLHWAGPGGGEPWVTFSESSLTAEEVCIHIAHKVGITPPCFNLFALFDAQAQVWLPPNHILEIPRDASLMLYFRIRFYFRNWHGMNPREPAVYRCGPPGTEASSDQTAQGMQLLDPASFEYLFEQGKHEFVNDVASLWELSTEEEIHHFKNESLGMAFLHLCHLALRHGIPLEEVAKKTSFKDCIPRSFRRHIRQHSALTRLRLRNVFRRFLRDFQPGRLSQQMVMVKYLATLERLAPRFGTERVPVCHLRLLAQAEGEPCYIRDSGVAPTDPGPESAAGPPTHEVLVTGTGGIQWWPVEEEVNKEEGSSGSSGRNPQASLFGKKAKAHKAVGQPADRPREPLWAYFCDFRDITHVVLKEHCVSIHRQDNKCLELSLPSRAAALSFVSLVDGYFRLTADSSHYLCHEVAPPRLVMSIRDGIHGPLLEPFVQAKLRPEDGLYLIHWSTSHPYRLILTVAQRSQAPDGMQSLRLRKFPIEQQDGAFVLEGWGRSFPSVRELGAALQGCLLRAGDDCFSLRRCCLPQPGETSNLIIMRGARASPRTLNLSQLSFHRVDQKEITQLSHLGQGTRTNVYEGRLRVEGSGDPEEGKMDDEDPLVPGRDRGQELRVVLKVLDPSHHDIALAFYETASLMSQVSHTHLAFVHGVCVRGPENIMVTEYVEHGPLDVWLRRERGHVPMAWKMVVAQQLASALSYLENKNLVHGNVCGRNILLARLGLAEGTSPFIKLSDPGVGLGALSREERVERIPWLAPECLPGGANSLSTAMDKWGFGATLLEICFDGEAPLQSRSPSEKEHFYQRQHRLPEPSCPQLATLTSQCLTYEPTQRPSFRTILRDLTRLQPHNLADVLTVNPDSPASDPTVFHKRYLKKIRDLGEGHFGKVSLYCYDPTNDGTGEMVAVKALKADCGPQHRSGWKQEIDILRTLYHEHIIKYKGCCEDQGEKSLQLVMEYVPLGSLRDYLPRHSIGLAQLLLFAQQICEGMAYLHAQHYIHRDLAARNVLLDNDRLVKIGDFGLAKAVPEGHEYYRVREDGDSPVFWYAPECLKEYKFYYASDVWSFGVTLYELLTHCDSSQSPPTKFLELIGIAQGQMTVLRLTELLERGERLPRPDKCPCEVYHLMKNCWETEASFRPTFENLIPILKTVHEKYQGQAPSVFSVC
Chain of Fibroblast growth factor receptor 3 (Homo sapiens) (P22607 23-806 limits assumed): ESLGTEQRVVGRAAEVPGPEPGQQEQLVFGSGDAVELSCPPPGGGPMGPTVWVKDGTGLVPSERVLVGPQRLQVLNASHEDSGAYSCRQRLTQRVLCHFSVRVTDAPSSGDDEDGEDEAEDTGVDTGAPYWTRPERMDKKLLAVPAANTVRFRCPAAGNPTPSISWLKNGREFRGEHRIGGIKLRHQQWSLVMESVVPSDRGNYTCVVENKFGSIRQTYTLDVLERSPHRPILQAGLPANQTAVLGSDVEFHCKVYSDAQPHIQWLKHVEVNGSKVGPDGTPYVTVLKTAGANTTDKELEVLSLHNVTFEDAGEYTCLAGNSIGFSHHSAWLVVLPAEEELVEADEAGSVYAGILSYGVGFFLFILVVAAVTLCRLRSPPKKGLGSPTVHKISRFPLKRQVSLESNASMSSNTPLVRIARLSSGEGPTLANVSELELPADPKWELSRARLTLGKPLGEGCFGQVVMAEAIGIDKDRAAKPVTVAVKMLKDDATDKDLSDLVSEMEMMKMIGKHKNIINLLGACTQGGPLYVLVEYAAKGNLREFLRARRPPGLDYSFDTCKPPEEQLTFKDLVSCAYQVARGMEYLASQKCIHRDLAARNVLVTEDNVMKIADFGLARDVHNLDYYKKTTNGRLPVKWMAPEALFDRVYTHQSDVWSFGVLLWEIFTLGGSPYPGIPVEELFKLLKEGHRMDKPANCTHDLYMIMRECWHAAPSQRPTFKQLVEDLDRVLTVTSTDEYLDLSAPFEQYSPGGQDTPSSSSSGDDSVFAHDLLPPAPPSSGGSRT
Chain of Tyrosine-protein kinase Fgr (Homo sapiens) (P09769 2-529 limits assumed): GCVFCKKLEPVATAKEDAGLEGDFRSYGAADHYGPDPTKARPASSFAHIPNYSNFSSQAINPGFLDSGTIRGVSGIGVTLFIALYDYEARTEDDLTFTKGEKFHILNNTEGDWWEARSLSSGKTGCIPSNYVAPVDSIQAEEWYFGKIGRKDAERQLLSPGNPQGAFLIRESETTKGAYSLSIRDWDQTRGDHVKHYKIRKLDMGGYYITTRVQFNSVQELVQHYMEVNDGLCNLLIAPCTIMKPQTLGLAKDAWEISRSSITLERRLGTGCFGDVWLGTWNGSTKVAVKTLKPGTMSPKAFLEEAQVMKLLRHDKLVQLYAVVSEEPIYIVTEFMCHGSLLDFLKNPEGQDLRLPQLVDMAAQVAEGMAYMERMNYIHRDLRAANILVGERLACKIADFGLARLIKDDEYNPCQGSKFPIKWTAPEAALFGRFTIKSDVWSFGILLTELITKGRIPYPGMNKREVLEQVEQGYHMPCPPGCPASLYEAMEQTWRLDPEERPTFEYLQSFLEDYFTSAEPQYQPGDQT

With `CC(C)c1ccc(Nc2nccc(-c3cnn4ncccc34)n2)cc1`, the inhibition was determined as 16% in experiment [1]; 5.26% in experiment [2]; 25.5% in [3]; 4.84% in experiment [4]; 4.17% in experiment [5]; 0.37% in experiment [6]. In addition, the inhibition in experiment [7] was 7.86%; in experiment [8], 7.5%; in [9], 6.25%; in experiment [10], 2.11%; in experiment [11] it was 3.28%; in experiment [12], 3.66%. For the same molecule, the inhibition in [13] worked out at 7.87%; in [14], 3.33%; in [15] it was 10.9%; in [16], 16.1%; in experiment [17], 61.1%; in [18] it was 1.27%. Moreover, the inhibition in experiment [19] is -0.13%; in experiment [20], 2.38%.
`FC(F)(F)c1ccc(-c2nn3ncccc3c2-c2ccnc(Nc3ccc4c(c3)OCCO4)n2)cc1`: the inhibition is 12.1% in experiment [1]; -0.13% in experiment [2]; 1.22% in experiment [3]; 7.55% in experiment [4]; 6.28% in experiment [5]; 6.74% in [6]. Besides, the inhibition in experiment [7] was found to be 11.1%; in experiment [8] it was 6.49%; in experiment [9], 6.94%; in experiment [10], 6.29%; in [11], 11.7%; in experiment [12], 25.6%. Also, the inhibition is 61.1% in [13]; 1.91% in experiment [14]; 4.89% in [15]; 1.7% in [16]; 0.28% in experiment [17]; 4.42% in experiment [18]. Further, the inhibition in experiment [19] stood at 5.73%; in experiment [20], 1.27%.
Take `CS(=O)(=O)CCNCc1nc(-c2ccc3ncnc(Nc4ccc(OCc5cccc(C(F)(F)F)c5)cc4)c3c2)cs1`: the inhibition in [1] came out at 6.92%; in experiment [2] it was 1.48%; in [3], 3.22%; in experiment [4], 2.15%; in experiment [5], 4.98%; in experiment [6] it was 6.08%. Moreover, the inhibition in experiment [7] worked out at 5.8%; in [8] it was 4.91%; in experiment [9], 4.35%; in experiment [10] it was 4.89%; in [11], 0.59%; in experiment [12] it was 2.47%. The inhibition is 4.41% in experiment [13]; -0.29% in experiment [14]; -0.5% in [15]; 7.87% in experiment [16]; 32.1% in experiment [17]; 2.62% in experiment [18]. The inhibition in [19] was -0.77%; in experiment [20], 0.47%.
On to `COC(=O)c1cncc(/C=C/c2c(C)cc(O)cc2C)c1`, for which the inhibition in [1] is 2%; in [2], 1.96%; in [3] it was 3.05%; in experiment [4] it was 4.08%; in experiment [5] it was 0.61%; in experiment [6], 4.05%. Further, the inhibition in experiment [7] was 7.59%; in experiment [8], 6.59%; in experiment [9] it was 4.87%; in experiment [10] it was -1.32%; in experiment [11] it was 0.95%; in [12], 5.81%. In addition, the inhibition was 20.9% in experiment [13]; 0.94% in experiment [14]; 0.15% in [15]; 2.01% in experiment [16]; 3.02% in experiment [17]; -1.65% in experiment [18]. The inhibition in experiment [19] is -3.53%; in [20] it was 3.21%.
On to `NS(=O)(=O)c1ccc(N/N=C2\C(=O)Nc3ccc(Cl)cc32)cc1`, for which the inhibition in experiment [1] came to 7.24%; in [2], 2.52%; in experiment [3], 2.84%; in experiment [4], 1.63%; in [5] it was 1%; in experiment [6], 2.43%. Also, the inhibition was 14.7% in experiment [7]; 5.81% in experiment [8]; 13% in [9]; -1.18% in experiment [10]; 0.91% in [11]; 4.13% in experiment [12]. In addition, the inhibition in experiment [13] is 7.63%; in experiment [14], 2.91%; in experiment [15], 8.28%; in [16], 16.4%; in [17], 66.7%; in [18] it was -0.18%. In addition, the inhibition is 0.36% in experiment [19] and 3.25% in experiment [20].
As for `ON=C1CCc2cc(-c3nc(C4CCNCC4)[nH]c3-c3ccncc3)ccc21`, the inhibition was 0.21% in [1]; 0.52% in [2]; 0.86% in [3]; -5.96% in experiment [4]; -0.14% in experiment [5]; -1.99% in [6]. Besides, the inhibition in experiment [7] was 5.39%; in experiment [8] it was 3.1%; in [9], 2.75%; in experiment [11], 1.91%; in [12], -1.48%; in experiment [13], 2.99%. Further, the inhibition in experiment [14] is 0.48%; in experiment [15] it was 0.61%; in experiment [16] it was -2.95%; in experiment [17], 0.24%; in experiment [18], -4.99%; in [19], -0.2%. Moreover, in experiment [20], the inhibition is 0.16%.
